A short description of assay [1]: ATG_CRE_CIS: Attagene CIS-FACTORIAL HepG2 Assay for human cAMP Responsive Element (CRE) binding protein 3 (AID 2282926). The conditions noted are these: HepG2 CRE cis-reporter, Attagene multiplexed mRNA; actives raise or lower the signal. The gist of the method:
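Endogenous transcription factor activity read via CRE-regulated reporter transcripts in transfected HepG2 cells. After 24 h exposure, RNA was reverse-transcribed, amplified, fluorescently labelled and sized by capillary electrophoresis; gain or loss fitted against DMSO.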

Assay [2] concerns the target CCAAT/enhancer-binding protein beta (Homo sapiens) (UniProt P17676). Briefly: ATG_C_EBP_CIS: Attagene CIS-FACTORIAL HepG2 Assay for human CCAAT/Enhancer Binding Protein (C/EBP) beta (AID 2282927). The conditions noted are these: HepG2 Attagene cis-factorial transcription factor reporter; actives raise or lower the signal. In a few lines: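 Changes in reporter mRNA, rather than exogenous chimeric receptor activity, reflect native C/EBP signalling in transfected HepG2 cells dosed for 24 h; transcripts are detected by RT-PCR and capillary electrophoresis.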

Assay [3] can be described thus: ATG_CMV_CIS: Attagene CIS-FACTORIAL HepG2 Assay for human CMV (Internal Marker) (AID 2282928).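 Note: endpoint acts as a background internal control marker rather than a target.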 The conditions noted are these: HepG2 CMV promoter reporter, transcription factor profiling; actives raise or lower the signal. The gist of the method: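 Readout: fluorescent reporter cDNA fragments separated by capillary electrophoresis after RT-PCR and HpaI cut. Cells: HepG2 carrying transfected cis-promoter reporter constructs, dosed 24 h. Endpoint serves as background internal-marker control, fit bidirectionally versus DMSO.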

Assay [4] in a line: ATG_DR4_LXR_CIS: Attagene CIS-FACTORIAL HepG2 Assay for human Liver X Receptor (LXR), DR4 submotif (AID 2282929). The settings on record: HepG2 Attagene DR4 cis-reporter, mRNA transcription; actives raise or lower the signal. The gist of the method: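 HepG2 cells were transiently transfected with multiple cis-regulated reporter units and dosed for 24 hours. The DR4 reporter mRNA was quantified by RT-PCR, 6-FAM labelling and capillary electrophoresis. Bidirectional fits used DMSO as baseline.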

Assay [5] addresses Aryl hydrocarbon receptor (Homo sapiens) (UniProt P35869). Description: ATG_Ahr_CIS: Attagene CIS-FACTORIAL HepG2 Assay for human Aryl Hydrocarbon Receptor (Ahr) (AID 2282930). The conditions noted are these: HepG2 AhR cis-factorial reporter transcription; actives raise or lower the signal. The gist of the method:
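HepG2, transient MRTU (cis) transfection, 24 h exposure. RNA → cDNA → PCR → 6-FAM primer extension → HpaI 2 h 37 C → CE. Fit: bidirectional, DMSO baseline.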

Assay [6] is described as follows: ATG_AP_1_CIS: Attagene CIS-FACTORIAL HepG2 Assay for human Activator Protein 1 (AP-1) (AID 2282931). The settings on record: HepG2 Attagene cis-factorial AP-1 reporter mRNA; actives raise or lower the signal. In a few lines:
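HepG2 cells transiently transfected with cis-element-driven reporter transcription units, dosed for 24 hours. Reporter mRNA measured by RT-PCR, 6-FAM labelling, HpaI digestion and capillary electrophoresis. Bidirectional fitting against DMSO baseline.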

Assay [7] can be described thus: ATG_AP_2_CIS: Attagene CIS-FACTORIAL HepG2 Assay for human Activator Protein 2 (AP-2) (AID 2282932). The settings on record: HepG2 AP-2 cis-reporter, Attagene transcription factor profiling; actives raise or lower the signal. In a few lines:
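Endogenous transcription factor activity is reported through transfected multiplex reporter constructs in HepG2, after 24 h of compound exposure. Transcripts were quantified by RT-PCR and capillary electrophoresis of fluorescent fragments. Bidirectional fit against DMSO.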

Assay [8] in a line: ATG_BRE_CIS: Attagene CIS-FACTORIAL HepG2 Assay for human Bone Morphogenetic Protein (BMP) Response Element (BRE) (AID 2282933). The conditions noted are these: HepG2 BMP response element reporter, Attagene transcription factor profiling; actives raise or lower the signal. In a few lines: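 Transient MRTU transfection of human HepG2 liver cells; 24 h compound treatment; total RNA isolated, reverse-transcribed, PCR-amplified, 6-FAM labelled, HpaI-cut, capillary electrophoresis. DMSO = negative control/baseline, bidirectional fit.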

For assay [9], the target named is Retinoic acid receptor alpha (Homo sapiens) (UniProt P10276). Description: ATG_DR5_RAR_CIS: Attagene CIS-FACTORIAL HepG2 Assay for human Retinoic Acid Receptor Alpha (RARE), DR5 submotif (AID 2282934).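 For AC50: reporter responds to endogenous RAR alpha beta and gamma in HepG2 not RARA alone.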 The settings on record: HepG2 Attagene cis-factorial RARE DR5 reporter, mRNA; actives raise or lower the signal. The gist of the method:
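HepG2, transient cis-reporter transfection, 24 h exposure. mRNA readout: RT-PCR, FAM label, HpaI cut, capillary electrophoresis. DMSO baseline, gain/loss fitting.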

In assay [10] the target is Transcription factor E2F1 (Homo sapiens) (UniProt Q01094). Briefly: ATG_E2F_CIS: Attagene CIS-FACTORIAL HepG2 Assay for human E2F Transcription Factor 1 (AID 2282935). The settings on record: HepG2 Attagene cis-reporter, E2F reporter RNA transcripts; actives raise or lower the signal. The gist of the method:
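Gain or loss of reporter transcript, fitted against DMSO, reflects E2F1-driven transcription. Transiently transfected HepG2 dosed 24 h before RNA isolation. Quantified by fluorescent RT-PCR products separated by capillary electrophoresis.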

Activity calls are given as the source filed them. Rule for the calls: active = hit-call score of the fitted dose curve at least 0.9, where 1 is the maximum; inactive = score below 0.9.

Transcription factor E2F1 (Homo sapiens), sequence (Q01094 whole entry, looked up): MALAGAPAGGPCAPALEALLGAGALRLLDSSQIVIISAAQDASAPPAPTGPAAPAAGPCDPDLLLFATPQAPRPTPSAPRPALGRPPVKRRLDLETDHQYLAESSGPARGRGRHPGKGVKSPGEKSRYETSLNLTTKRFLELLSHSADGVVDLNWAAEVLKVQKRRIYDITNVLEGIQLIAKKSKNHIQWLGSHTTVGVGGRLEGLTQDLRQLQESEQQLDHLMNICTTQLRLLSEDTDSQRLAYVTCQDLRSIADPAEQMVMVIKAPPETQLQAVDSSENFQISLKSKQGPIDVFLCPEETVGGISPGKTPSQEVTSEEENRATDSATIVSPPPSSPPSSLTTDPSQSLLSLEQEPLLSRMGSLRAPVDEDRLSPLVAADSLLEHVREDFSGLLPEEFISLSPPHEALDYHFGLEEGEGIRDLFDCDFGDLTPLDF
CCAAT/enhancer-binding protein beta (Homo sapiens), sequence (P17676 whole entry, looked up): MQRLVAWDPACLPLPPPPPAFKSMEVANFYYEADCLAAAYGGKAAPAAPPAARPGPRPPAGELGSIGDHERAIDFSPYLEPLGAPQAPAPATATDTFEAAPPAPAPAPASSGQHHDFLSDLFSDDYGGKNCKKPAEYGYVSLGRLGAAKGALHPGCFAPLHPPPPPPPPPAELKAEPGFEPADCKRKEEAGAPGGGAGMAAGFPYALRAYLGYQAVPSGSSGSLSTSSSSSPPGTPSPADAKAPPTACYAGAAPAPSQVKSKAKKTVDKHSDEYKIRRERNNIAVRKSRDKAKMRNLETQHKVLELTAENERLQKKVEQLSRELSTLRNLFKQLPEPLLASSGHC
Retinoic acid receptor alpha (Homo sapiens), sequence (P10276 whole entry, looked up): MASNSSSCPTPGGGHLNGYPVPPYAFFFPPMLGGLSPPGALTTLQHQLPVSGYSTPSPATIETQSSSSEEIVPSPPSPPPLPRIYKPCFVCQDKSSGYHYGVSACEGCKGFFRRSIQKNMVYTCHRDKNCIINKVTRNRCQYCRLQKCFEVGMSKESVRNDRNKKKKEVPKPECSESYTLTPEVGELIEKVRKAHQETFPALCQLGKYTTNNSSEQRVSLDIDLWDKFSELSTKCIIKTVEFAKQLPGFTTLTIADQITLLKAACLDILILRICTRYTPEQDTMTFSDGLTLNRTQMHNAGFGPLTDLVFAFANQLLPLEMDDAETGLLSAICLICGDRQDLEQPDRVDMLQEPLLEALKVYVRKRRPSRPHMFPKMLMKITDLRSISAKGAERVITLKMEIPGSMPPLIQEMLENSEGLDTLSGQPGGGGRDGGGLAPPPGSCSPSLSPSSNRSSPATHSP
Aryl hydrocarbon receptor (Homo sapiens), sequence (P35869 whole entry, looked up): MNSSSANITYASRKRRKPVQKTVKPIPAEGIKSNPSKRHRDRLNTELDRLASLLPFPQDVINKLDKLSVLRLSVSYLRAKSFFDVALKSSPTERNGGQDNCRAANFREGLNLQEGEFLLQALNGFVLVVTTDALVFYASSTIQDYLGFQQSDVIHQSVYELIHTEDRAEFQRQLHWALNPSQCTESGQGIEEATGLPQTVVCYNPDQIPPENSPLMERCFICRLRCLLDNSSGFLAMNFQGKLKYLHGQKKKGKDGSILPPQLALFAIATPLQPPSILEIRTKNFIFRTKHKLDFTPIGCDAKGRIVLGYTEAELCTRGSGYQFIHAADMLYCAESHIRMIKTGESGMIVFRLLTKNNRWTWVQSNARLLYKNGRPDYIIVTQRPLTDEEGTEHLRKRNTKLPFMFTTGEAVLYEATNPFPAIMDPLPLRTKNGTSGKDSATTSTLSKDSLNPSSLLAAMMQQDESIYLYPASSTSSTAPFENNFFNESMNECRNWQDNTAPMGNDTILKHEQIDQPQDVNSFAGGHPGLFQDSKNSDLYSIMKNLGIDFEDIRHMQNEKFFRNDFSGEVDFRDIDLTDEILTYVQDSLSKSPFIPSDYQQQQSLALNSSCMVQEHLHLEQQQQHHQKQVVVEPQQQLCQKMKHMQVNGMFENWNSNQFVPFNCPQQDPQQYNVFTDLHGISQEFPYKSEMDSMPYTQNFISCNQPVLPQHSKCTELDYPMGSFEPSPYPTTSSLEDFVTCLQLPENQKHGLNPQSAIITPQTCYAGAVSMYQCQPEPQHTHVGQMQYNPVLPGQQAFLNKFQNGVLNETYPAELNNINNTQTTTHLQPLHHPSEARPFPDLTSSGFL

As to `CC(C)CCCCCCCCCCCCCCC(=O)O`, the result in assay [1], in assay [2], in assay [3], in [4], in assay [5] and in assay [6] was inactive. In addition, the result in assay [7], in assay [8] and in assay [10] was inactive. Moreover, in [9], the concentration at half-maximal activity (AC50) is 54.2 µM (active).
For `COCCOCCOCCO`, the result in [1], in [2], in [3], in [4], in assay [5] and in [6] was inactive. Besides, the call in assay [7], in [8], in assay [9] and in assay [10] was inactive.
On to `O=C1OC2(c3ccccc31)c1ccc(O)c(Br)c1Oc1c2ccc(O)c1Br`, for which the result in assay [1], in [2], in assay [3], in assay [4], in assay [6] and in assay [7] was inactive. In addition, the outcome in [8], in assay [9] and in assay [10] was inactive. Moreover, the AC50 in assay [5] was 56.6 µM (active).
Consider `c1ccc2cc(Nc3ccc(Nc4ccc5ccccc5c4)cc3)ccc2c1`, for which the result in assay [1], in [2], in assay [3], in assay [4], in [6] and in assay [7] was inactive. Further, the call in assay [8], in assay [9] and in assay [10] was inactive. Also, the AC50 in assay [5] is 4 µM (active).
For the compound `O=[N+]([O-])c1ccc(O)cc1C(F)(F)F`, the concentration at half-maximal activity (AC50) was 48 µM (active) in assay [1]; 58.8 µM (active) in assay [2]; 100 µM (active) in [3]; 53.8 µM (active) in assay [5]; 71.8 µM (active) in [6]; 26.4 µM (active) in assay [7]. In addition, in assay [8], the half-maximal activity concentration (AC50) was 37.5 µM (active). Further, the call in assay [4], in assay [9] and in [10] was inactive.
As to `CCC(C)=O`, the result in assay [1], in [2], in assay [3], in assay [4], in assay [5] and in [6] was inactive. Also, the outcome in assay [7], in [8], in assay [9] and in assay [10] was inactive.
Regarding `NC(=S)NNC(N)=S`, the outcome in [1], in assay [2], in assay [3], in [4], in assay [5] and in [6] was inactive. For the same compound, the call in assay [7], in assay [8], in [9] and in assay [10] was inactive.
With `CCOc1ccc(NC(=O)CC(C)O)cc1` (stereo not given), the compound was called inactive in assay [1], in assay [2], in assay [3], in assay [4], in assay [5] and in assay [6]. Besides, the compound was called inactive in assay [7], in assay [8], in assay [9] and in [10].
With `COC(C)(C)CC(C)=O`, the compound was called inactive in [1], in [2], in assay [3], in assay [4], in assay [5] and in assay [6]. The outcome in assay [7], in assay [8], in [9] and in assay [10] was inactive.
Regarding `C=CC(=C)CCCC(C)(C)OC(C)=O`, the result in assay [1], in assay [2], in assay [3], in assay [4], in assay [5] and in assay [6] was inactive. In addition, the compound was classed as inactive in [7], in [8], in assay [9] and in assay [10].
On to `CC(C)NCC(O)COc1ccc(CC(N)=O)cc1` (stereo not given), for which the call in [1], in [2], in assay [3], in [4], in assay [5] and in assay [6] was inactive. In addition, the outcome in assay [7], in [8], in assay [9] and in assay [10] was inactive.
As to `CC(C)(C)OC(=O)c1ccc(O)cc1`, the result in [1], in assay [2], in [3], in [4], in [5] and in assay [7] was inactive. The compound was classed as inactive in [8], in assay [9] and in assay [10]. Further, the AC50 in [6] was 70.1 µM (active).
As to `CC(C)CCCCCCc1ccc(OCCOCCO)cc1`, the result in assay [1], in assay [2], in assay [3], in assay [4], in assay [5] and in assay [6] was inactive. Besides, the outcome in assay [7], in assay [8], in assay [9] and in assay [10] was inactive.
In the case of `Cc1ncc([N+](=O)[O-])n1CCO`, the outcome in assay [1], in assay [2], in [3], in assay [4], in assay [5] and in assay [6] was inactive. For the same compound, the outcome in assay [7], in assay [8], in assay [9] and in [10] was inactive.
In the case of `CC1(C)COCN1`, the compound was called inactive in [1], in assay [2], in assay [3], in [4], in assay [5] and in assay [6]. Further, the compound was classed as inactive in assay [7], in assay [8], in assay [9] and in assay [10].
`CCCC(C)=O`: the compound was classed as inactive in assay [1], in assay [2], in assay [3], in assay [4], in assay [5] and in [6]. Moreover, the compound was called inactive in assay [7], in [8], in assay [9] and in assay [10].
As to `CCCCC(CC)COC(=O)c1ccc(O)cc1` (stereo not given), the compound was called inactive in [1], in assay [2], in assay [3], in [4], in [5] and in assay [6]. The outcome in [7], in assay [8], in assay [9] and in assay [10] was inactive.
As to `COCCOC(=O)c1ccccc1C(=O)OCCOC`, the compound was classed as inactive in [1], in [2], in assay [3], in assay [4], in assay [5] and in assay [6]. Further, the call in assay [7], in assay [8], in assay [9] and in assay [10] was inactive.
In the case of `O=C1c2ccccc2C(=O)c2c(O)ccc(O)c21`, the compound was called inactive in assay [1], in assay [2], in assay [4], in assay [6], in [7] and in [8]. Also, the call in assay [9] and in assay [10] was inactive. Also, the AC50 in assay [3] is 3.02 µM (active); in [5], 0.296 µM (active).
As to `Cc1c(C2(c3cc(Br)c(O)c(Br)c3C)OS(=O)(=O)c3ccccc32)cc(Br)c(O)c1Br`, the compound was called inactive in [1], in assay [2], in assay [3], in assay [4], in assay [6] and in assay [7]. Moreover, the call in assay [8], in assay [9] and in assay [10] was inactive. In addition, the AC50 in assay [5] is 32.5 µM (active).
Regarding `Cc1c(Cl)cccc1[N+](=O)[O-]`, the result in [1], in assay [2], in [3], in assay [4], in assay [5] and in assay [6] was inactive. Also, the call in assay [7], in assay [8], in assay [9] and in [10] was inactive.
On to `NCCNc1cccc2ccccc12`, for which the AC50 in [1] was 170 µM (active); in [2] it was 169 µM (active); in assay [5], 7.19 µM (active); in assay [7], 100 µM (active). The outcome in assay [3], in assay [4], in assay [6], in [8], in [9] and in [10] was inactive.

The AC50 is the concentration giving half of the maximal activity seen.

(Values after PubChem BioAssay (EPA / NIEHS).)
